Data on eight molecules can be found in PubChem BioAssay (Tox21).

A number with no mark means an inactive call. Inconclusive results are not listed. The source made the active and inactive calls. Unless noted, the call rests on the fitted dose curve; in most records, active means well fitted curve in the direction sought with a large enough effect in the repeat runs; inconclusive means weak or mixed curves; inactive means no such curve, though single readings can be large; an effect the other way counts as inactive or inconclusive.

The nature of assay [1]: qHTS assay to identify small molecule antagonists of the estrogen related receptor (ERR) signaling pathway from Tox21 library - cell viability counter screen (AID 1224834). Further: nearly all actives have a fitted effect of over 30% in size. Further: potency means the concentration at half of the fitted maximal effect. The method in brief: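 ERR cells, 2,000/well; 6 h settle at 37 C/5% CO2; pin-tool compound transfer in DMSO; 17.5 h at 37 C; CellTiter-Fluor, 30 min; fluorescence intensity.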
Assay [2] concerns the target Luciferin 4-monooxygenase (Photinus pyralis) (UniProt P08659). In words: qHTS assay to identify small molecule inhibitors of firefly luciferase (AID 1224835). Further: nearly all actives have a fitted effect of over 25% in size. The method in brief: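 Quantitative HTS format; KM concentrations of both substrates. Purified P. pyralis FLuc activity quantified from luminescence images.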
In assay [3] the target is Nuclear receptor subfamily 1 group I member 3 (Homo sapiens) (UniProt Q14994). Kind of assay: qHTS assay to identify small molecule antagonists of the constitutive androstane receptor (CAR) signaling pathway (AID 1224838).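 Further: HepG2 cells stably expressing hCAR with CYP2B6 luciferase reporter stimulated by CITCO; nearly all actives have a fitted effect of over 40% in size.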 Further: potency means the concentration at half of the fitted maximal effect. The method in brief: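 Antagonist mode used CITCO at a final 50 nM to activate CAR in human hepatoma HepG2 cells carrying stable hCAR and a 2.2 kb CYP2B6 promoter-luciferase construct. Compounds were tested at 15 concentrations over 24 h, with luminescence as the end point.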
Sequence of Nuclear receptor subfamily 1 group I member 3 (Homo sapiens) (Q14994 whole entry, looked up): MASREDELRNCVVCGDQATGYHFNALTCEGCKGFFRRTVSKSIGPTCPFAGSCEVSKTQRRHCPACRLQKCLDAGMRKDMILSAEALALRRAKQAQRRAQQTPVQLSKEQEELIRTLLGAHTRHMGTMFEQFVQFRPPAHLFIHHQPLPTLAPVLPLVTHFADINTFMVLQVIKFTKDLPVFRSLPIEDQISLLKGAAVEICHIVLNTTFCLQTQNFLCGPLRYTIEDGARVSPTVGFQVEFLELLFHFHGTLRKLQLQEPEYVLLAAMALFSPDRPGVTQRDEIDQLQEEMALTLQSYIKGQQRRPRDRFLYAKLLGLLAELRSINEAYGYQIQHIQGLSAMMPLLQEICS

Assay [4] shares this target. In words: qHTS assay to identify small molecule agonists of the constitutive androstane receptor (CAR) signaling pathway (AID 1224839). Further: nearly all actives have a fitted effect of over 15% in size. The method, boiled down: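 Stable hCAR/CYP2B6-2.2kb HepG2 line in DMEM with 10% FBS; compounds (15 concentrations) and 0.75 uM PK11195 final, 24 h at 37 C/5% CO2, then ONE-Glo luminescence after 30 min.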
The nature of assay [5]: qHTS assay to identify small molecule antagonists of the estrogen related receptor signaling pathway with the pleiotropic PPARgamma coactivator (PGC) from Tox21 10K library - cell viability counter screen (AID 1224840; active means well fitted cell-killing curve with a large enough effect in the repeat runs, not every such curve was filed as active; further: nearly all actives have a fitted effect of over 40% in size; further: potency means the concentration at half of the fitted maximal effect). The method in brief:
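Multiplexed viability counter screen in the PGC/ERR cell line: cells treated with DMSO-dissolved compounds for 17.5 hours at 37 C, then viability measured as CellTiter-Fluor fluorescence.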

The nature of assay [6]: qHTS assay to identify small molecule antagonists of the estrogen related receptor signaling pathway with the pleiotropic PPARgamma coactivator (PGC) from Tox21 10K library (AID 1224841; call rule not given here; further: actives are mostly falling curves and most rising ones were filed inactive; nearly all actives have a fitted effect of over 50% in size). The method, boiled down: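 Steps: plate 2,000 PGC/ERR cells per well; incubate 6 h at 37 C with 5% CO2; transfer compounds from DMSO stocks by pin tool; incubate 18 h at 37 C; add One-Glo; measure luminescence 30 min later.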

Assay [7] is described as follows: qHTS assay to identify small molecule agonists of the estrogen related receptor signaling pathway with the pleiotropic PPARgamma coactivator (PGC) from Tox21 10K library (AID 1224842). Further: nearly all actives have a fitted effect of over 15% in size. Further: potency means the concentration at half of the fitted maximal effect. The method, boiled down: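 PGC/ERR reporter cells (NTP line) were seeded 2,000 per well, rested 6 h at 37 C/5% CO2, then pin-dosed with compounds in DMSO for 18 h at 37 C; luciferase read by One-Glo luminescence after 30 min at room temperature.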

Assay [8] deals with Thyrotropin receptor (Homo sapiens) (UniProt P16473). Kind of assay: qHTS assay to identify small molecule agonists of the thyroid stimulating hormone receptor (TSHR) signaling pathway (AID 1224843; calls by dose curve; further: nearly all actives have a fitted effect of over 45% in size). The method in brief: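 Compounds are titrated over 15 concentrations, in triplicate, onto TSHR-HEK293 cells seeded at 800/well. Plates sit 30 min at room temperature before cAMP-d2 and anti-cAMP cryptate are added; signal is read after a further hour.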
Sequence of Thyrotropin receptor (Homo sapiens) (P16473 whole entry, looked up): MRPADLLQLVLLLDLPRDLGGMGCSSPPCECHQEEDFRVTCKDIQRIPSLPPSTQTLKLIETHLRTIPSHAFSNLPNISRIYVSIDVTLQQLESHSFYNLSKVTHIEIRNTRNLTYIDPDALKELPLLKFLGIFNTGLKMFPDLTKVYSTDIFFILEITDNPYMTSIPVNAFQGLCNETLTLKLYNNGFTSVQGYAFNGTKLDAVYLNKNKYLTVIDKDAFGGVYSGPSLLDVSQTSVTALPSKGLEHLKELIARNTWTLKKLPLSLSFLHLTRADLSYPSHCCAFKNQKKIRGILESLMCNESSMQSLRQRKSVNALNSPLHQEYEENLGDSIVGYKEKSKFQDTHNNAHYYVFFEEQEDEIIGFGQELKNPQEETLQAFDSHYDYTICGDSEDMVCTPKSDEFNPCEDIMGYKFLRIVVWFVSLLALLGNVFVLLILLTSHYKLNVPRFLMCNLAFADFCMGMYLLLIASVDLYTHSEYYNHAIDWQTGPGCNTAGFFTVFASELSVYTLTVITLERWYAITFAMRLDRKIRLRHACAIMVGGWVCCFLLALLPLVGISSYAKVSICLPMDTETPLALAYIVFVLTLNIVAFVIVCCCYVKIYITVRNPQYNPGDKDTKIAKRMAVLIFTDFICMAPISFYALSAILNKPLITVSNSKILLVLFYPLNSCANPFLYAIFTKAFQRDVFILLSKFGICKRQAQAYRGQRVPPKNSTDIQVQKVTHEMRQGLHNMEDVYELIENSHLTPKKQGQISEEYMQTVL

Assay [9] in a line: qHTS assay to identify small molecule agonists of the hypoxia (HIF-1) signaling pathway - cell viability counter screen (AID 1224844; calls by dose curve; further: nearly all actives have a fitted effect of over 50% in size; further: potency means the concentration at half of the fitted maximal effect). The method in brief: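 Cytotoxicity was measured in parallel with the HRE-driven beta-lactamase readout: after 17 hrs of compound exposure at 37C, HRE-bla ME-180 cells received CellTiter-Glo and luminescence was recorded 30 min later.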
Assay [10] can be described thus: qHTS assay to identify small molecule agonists of the hypoxia (HIF-1) signaling pathway (AID 1224846; active means well fitted activation curve with a large enough effect in the signal ratio in the repeat runs, not every such curve was filed as active; the % refers to the signal ratio). The method, boiled down: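 Compounds from the Tox21 10K library, dissolved in DMSO, are tested for induction of a hypoxia response element–controlled beta-lactamase reporter in ME-180 cells. Exposure lasts 17 hrs at 37C after a 5 hr settling period, followed by CCF4-AM FRET substrate.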

Assay [11] is described as follows: qHTS assay to identify small molecule agonists of the estrogen related receptor (ERR) signaling pathway from Tox21 library (AID 1224849; calls by dose curve; further: nearly all actives have a fitted effect of over 15% in size). As to conditions: ERR reporter cell line, ONE-Glo luciferase, 18 h; at 92.4 µM (top of the series) unless noted. The method, boiled down: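 Cells carrying the ERR reporter were plated and allowed to settle for 6 h, exposed to library compounds for 18 h at 37 C, then lysed with ONE-Glo and luminescence measured.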

A short description of assay [12]: qHTS RealTime-Glo MT Cell Viability Assay in HepG2 cells - 24 hour (AID 1224867). Further: nearly all actives have a fitted effect of over 50% in size. Further: potency means the concentration at half of the fitted maximal effect. The method, boiled down:
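Tox21 10K library screened in qHTS format on HepG2 cells carrying RealTime-Glo reagents. Compounds were added after a 5 h preincubation, and the luminescent signal from continuous culture was measured repeatedly during 40 h treatment.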

Assay [13] is described as follows: qHTS RealTime-Glo MT Cell Viability Assay in HEK293 cells - 32 hour (AID 1224868). Further: nearly all actives have a fitted effect of over 50% in size. Further: potency means the concentration at half of the fitted maximal effect. The method in brief: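 Luminescence generated by NanoLuc from substrate produced by living HEK293 cells served as the viability signal. Each value reflects the reading at its stated time point during continuous 40 h compound exposure at 37 C.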
A short description of assay [14]: qHTS assay to identify small molecule agonists of H2AX - cell viability counter screen (AID 1224847; calls by dose curve; further: nearly all actives have a fitted effect of over 30% in size; further: potency means the concentration at half of the fitted maximal effect). The method in brief:
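Viability of CHO-K1 (wild type) cells after 3 hr compound exposure was measured by CellTiter-Glo luminescence.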

Assay [15] in a line: qHTS assay to identify small molecule antagonists of the estrogen related receptor (ERR) signaling pathway from Tox21 library (AID 1224848). Further: nearly all actives have a fitted effect of over 50% in size. Further: potency means the concentration at half of the fitted maximal effect. The method, boiled down: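 First, 2,000 ERR cells per well were plated and held 6 h at 37 C/5% CO2. Next, compounds in DMSO were pinned in and left 18 h at 37 C. Finally, ONE-Glo was added and luminescence read after 30 min at room temperature.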

Assay [16] in a line: A CellTox Green Cytotoxicity Assay to monitor cytotoxicity in HEK293 cells - 0 hour (AID 1224869). Further: nearly all actives have a fitted effect of over 50% in size. The method, boiled down:
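Cells (HEK293, 600/well) and dye reagent are dispensed together. After 5 h at 37 C, 23 nL compound is pinned in. Plates stay at 37 C for 40 h with fluorescence read at 0h, 8h, 16h, 24h, 32h and 40h.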

Assay [17] in a line: qHTS RealTime-Glo MT Cell Viability Assay in HepG2 cells - 40 hour (AID 1224870). Further: nearly all actives have a fitted effect of over 50% in size. The method, boiled down: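 HepG2 cells mixed with RealTime-Glo MT reagents (NanoLuc plus cell-permeant prosubstrate) were seeded at 600 cells/well, incubated 5 h at 37 C/5% CO2, then pinned with compounds in DMSO; nonlytic luminescence tracked viability during 40 h treatment.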
A short description of assay [18]: qHTS assay to identify small molecule antagonists of the constitutive androstane receptor (CAR) signaling pathway - cell viability counter screen (AID 1224837). Further: nearly all actives have a fitted effect of over 45% in size. The method, boiled down:
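Viability was measured with CellTiter-Fluor in a HepG2 line carrying stably transfected hCAR and a CYP2B6-2.2kb construct. Cells were exposed for 23 hr at 37 C to 15 compound concentrations with 50 nM CITCO as agonist.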

A short description of assay [19]: qHTS assay to identify small molecule agonists of the constitutive androstane receptor (CAR) signaling pathway - cell viability counter screen (AID 1224836). Further: nearly all actives have a fitted effect of over 45% in size. The method in brief: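 Fluorescence from CellTiter-Fluor indicates live cells after 23 h exposure. The human hepatoma line expresses hCAR and a CYP2B6-2.2kb reporter. Incubation medium contains 0.75 uM PK11195 (final).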

Assay [20] can be described thus: qHTS assay to identify small molecule agonists of H2AX (AID 1224845; active means well fitted activation curve with a large enough effect in the signal ratio in the repeat runs, not every such curve was filed as active; the % refers to the signal ratio). The method in brief: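 Wild-type CHO-K1 cells plated overnight, then exposed 3 hr at 37C to compounds at 15 concentrations (0.76% DMSO). Lysed, then HTRF anti-pH2AX(S139)-cryptate/anti-H2AX-d2 detection after 24 hr at room temperature; emissions 665 and 620 nm.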
On the % scale 0 is the no-effect control and ±100 the full control effect.

Sequence of Luciferin 4-monooxygenase (Photinus pyralis) (P08659 whole entry, looked up): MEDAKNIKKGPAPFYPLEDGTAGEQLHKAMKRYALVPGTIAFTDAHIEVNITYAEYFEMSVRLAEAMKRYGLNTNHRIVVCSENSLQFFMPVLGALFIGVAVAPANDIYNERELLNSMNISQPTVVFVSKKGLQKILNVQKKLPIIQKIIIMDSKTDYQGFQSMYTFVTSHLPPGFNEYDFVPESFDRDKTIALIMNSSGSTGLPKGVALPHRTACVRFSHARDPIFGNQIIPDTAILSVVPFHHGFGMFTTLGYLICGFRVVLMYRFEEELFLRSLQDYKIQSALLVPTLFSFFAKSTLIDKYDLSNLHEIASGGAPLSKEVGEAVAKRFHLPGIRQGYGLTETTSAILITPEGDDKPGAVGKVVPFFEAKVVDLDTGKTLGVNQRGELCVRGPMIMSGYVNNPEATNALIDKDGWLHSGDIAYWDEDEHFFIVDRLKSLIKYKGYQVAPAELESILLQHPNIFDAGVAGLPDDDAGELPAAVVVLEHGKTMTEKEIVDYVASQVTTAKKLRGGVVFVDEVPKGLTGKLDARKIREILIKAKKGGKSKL

For the molecule `COc1cc(C(=O)NC2CCN(C)CC2)ccc1Nc1ncc2c(n1)N(C1CCCC1)CC(F)(F)C(=O)N2C`, the Potency is 31.5 µM (active) in assay [1]; 8.88 µM (active) in [3]; 35.3 µM (active) in [5]; 2.5 µM (active) in [7]; 20 µM (active) in assay [9]; 40 µM (active) in assay [12]. The Potency in assay [13] is 0.0142 µM (active). The Potency entry in [2], in assay [4], in assay [6] and in [8] was “inactive” in each case. Also, the result in assay [10] was inactive. Further, in assay [11], the activity change, positive = activation was -53.6%.

`CN1C(=O)c2ccccc2C1=O`: the Potency entry in assay [1], in assay [2], in assay [3], in assay [4], in [5] and in assay [6] was “inactive” throughout. Further, the Potency entry in assay [7], in [8], in assay [9], in assay [14], in assay [15] and in assay [12] was “inactive” in each case. For the same molecule, the Potency entry in assay [16] and in [17] was “inactive” throughout. Besides, the activity change, positive = activation in [11] is 1.36%.

For the molecule `CCOC(=O)c1ccc(O)c(O)c1`, the Potency entry in assay [1], in [2], in assay [18], in assay [3], in [5] and in assay [12] was “inactive” in each case. Besides, the Potency entry in assay [13] and in assay [16] was “inactive” each time. In addition, the call in assay [10] was inactive.

With `O=C=Nc1ccc(Cl)c(Cl)c1`, the Potency entry in assay [1], in assay [19], in assay [18], in assay [3], in [4] and in assay [5] was “inactive” throughout. In addition, the Potency result in [6], in [7], in assay [8], in assay [9], in [20] and in [14] was “inactive” in each case. Also, the Potency entry in assay [12], in assay [13], in assay [16] and in assay [17] was “inactive” in each case. Besides, the call in assay [10] was inactive. Moreover, in assay [15], the Potency is 26.9 µM (active). For the same molecule, the activity change, positive = activation in [11] was -41%.

Take `OC(CCN1CCCC1)(c1ccccc1)C1CCCCC1` (stereo not given): the Potency result in assay [1], in [2], in assay [19], in assay [5], in assay [8] and in assay [9] was “inactive” throughout. Moreover, the Potency entry in assay [20], in assay [14], in [12], in assay [13], in [16] and in assay [17] was “inactive” each time.

Consider `CC(C)C=O`, for which the Potency result in assay [1], in assay [19], in assay [18], in assay [3], in assay [4] and in assay [5] was “inactive” throughout. In addition, the Potency result in [6], in [7], in [9], in assay [14], in assay [15] and in [12] was “inactive” in each case. For the same molecule, the Potency entry in [13], in [16] and in assay [17] was “inactive” throughout. The molecule was classed as inactive in assay [10]. Further, the activity change, positive = activation in assay [11] was 0.557%.

Take `C[C@@H](O)[C@H]1C(=O)N2C(C(=O)O)=C([C@H]3CCCO3)S[C@H]12`: the Potency entry in [1], in [2], in [19], in assay [5], in [8] and in [9] was “inactive” throughout. In addition, the Potency result in [20], in assay [14], in assay [12], in assay [13], in assay [16] and in assay [17] was “inactive” throughout. The call in assay [10] was inactive.

Regarding `O=C1c2ccccc2C(=O)N1CCc1noc(-c2ccc(CN3CCCCCC3)s2)n1`, the Potency in assay [1] was 49.9 µM (active); in assay [14], 92.3 µM (active); in assay [13], 35.7 µM (active). Further, the Potency result in [2], in assay [18], in assay [3], in [4], in assay [9] and in [20] was “inactive” throughout. For the same molecule, the Potency entry in assay [12] and in assay [17] was “inactive” each time. Also, the molecule was called inactive in [10].
